Screens: PubChem BioAssay, National Center for Advancing Translational Sciences (NCATS)
This is a sample that favours compounds with a hit; in the whole collection about 11% have one here.
Pf growth 48h: P. falciparum growth inhibition at 48 hours (one generation); AID 504832; Potency, µM (highest dose often 28.7 µM), hits mostly inhibitors; P. falciparum luciferase growth in erythrocytes, 48 h; 310,000 tested, 5.9% active
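Firefly luciferase activity from engineered P. falciparum reports growth; inhibitors lower the luminescent signal. Cultures contained 2% hematocrit erythrocytes at 0.1% final parasitemia.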
Pf growth 96h: P. falciparum growth inhibition at 96 hour, primary screen for plastid delayed-death inhibitors; Potency, µM (top dose mostly 28.7 µM), usual class: inhibitors; AID 504834; P. falciparum luciferase reporter growth, 96 h; 320,000 tested, 6.9% active
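Parasite growth measured via integrated firefly luciferase reporter in P. falciparum. Infected erythrocytes at 2% hematocrit, 0.05% parasitemia final were treated 96 hours at 37 C under 5% CO2, and luminescence was read.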
AMA1-RON2 inh: AMA1-RON2 (P. falciparum) interaction inhibition | AlphaScreen AMA1-biotinylated RON2 peptide binding | Potency, µM (titrated, usually from 58.2 µM), usual class: inhibitors | 360,000 tested, 0.2% active | AID 720542; further: nearly all actives have a fitted effect of over 45% in size
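AMA1 (3D7) with his tag at 25 nM final met compounds first, then biotinylated RON2 peptide at 25 nM; detection used donor plus acceptor beads, 10 µg/mL apiece, read by AlphaScreen after 30 min at room temperature.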
NS1 inh: inhibitors of influenza NS1 protein function; 270,000 tested, 0.4% active; Potency, µM (series often up to 46.1 µM); AID 2326; calls by dose curve; further: actives are rising curves; nearly all actives have a fitted effect of over 50% in size
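OD600 was taken as the measure of yeast growth restored by compound in an NS1-expressing S. cerevisiae strain. Cells had been washed out of glucose medium and diluted 1:100 into galactose -URA medium, pH 6.0.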
Sm TGR block: inhibitors of Schistosoma mansoni thioredoxin glutathione reductase | Q962Y6 | 360,000 tested, 3% active | purified TGR, DTNB reduction, TNB absorbance 405 nm | Potency, µM (highest dose often 114 µM), actives largely listed as inhibitors; further: nearly all actives have a fitted effect of over 60% in size
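Kinetic colorimetric format: TGR-catalysed, NADPH-driven DTNB reduction monitored via TNB absorbance. Enzyme dispensed at 20 nM; compound exposure 15 min at room temperature before reaction start.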
Numbers stand for hits; n = inactive; u = inconclusive; x = no result given; [ ] = dose if it differs, or a comment. Unless noted, the call rests on the fitted dose curve; in most records, active means well fitted curve in the direction sought with a large enough effect; inconclusive means small, poorly fitted or top-dose-only effect, or another doubt; inactive means no such curve, though single readings can be large; an effect the other way counts as inactive or inconclusive.

SMILES	Pf growth 48h	Pf growth 96h	AMA1-RON2 inh	NS1 inh	Sm TGR block
Cc1ccc(CCNC(=O)C2CCN(S(=O)(=O)c3ccc4c(c3)NC(=O)CO4)CC2)cc1	n	u	n	n	n
CCc1nnc(NS(=O)(=O)c2ccc(NC(=S)NC(=O)/C=C/c3ccc([N+](=O)[O-])cc3)cc2)s1	n	n	n	n	n
CC(NC(=O)Cc1ccc(S(=O)(=O)N2CCOCC2)s1)c1ccc(Cl)cc1Cl (centres undefined)	x	x	n	x	x
COc1ccc(/C(O)=C2/C(=O)C(=O)N(CCN3CCOCC3)C2c2ccccn2)cc1OC (centres undefined)	n	n	n	n	50µM
CCCCn1c(N)c(-c2nc3ccccc3o2)c2c([N+](=O)[O-])nn(CC)c(=O)c21	n	n	n[2.32 µM]	n	n
CN(C(=O)c1cccc(NC(=O)Cc2ccc(NC(=O)C3CCCN(C(=O)C4CCC4)C3)cc2)c1)C1CCCC1 (centres undefined)	x	x	n	x	x
CCC(=O)N1CCc2cc(Br)cc(S(=O)(=O)CCC(=O)NCc3ccco3)c21	8.28µM	x	n	n	u
COc1ccc(NC(=O)c2sc3nc(N4CCOCC4)c4c(c3c2N)CC(C)(C)OC4)c(OC)c1	u	1.7µM	n	n	n
O=C(CSc1nc2ccsc2c(=O)n1NC(=O)c1ccccc1)Nc1nccs1	n	n	n	n	n
O=C(/C=C/c1ccccc1)OCCCN=C1NS(=O)(=O)c2ccccc21	n	5.22µM	n	n	x
CN(C)CCNC(=O)c1onc(CSc2ccncc2)c1C(=O)NCCN(C)C	x	x	n	x	x
Cc1ccc(-c2nnn(CC(=O)N3c4ccccc4CCc4ccccc43)n2)cc1	10µM	u	n	u	n
COc1ccc(CN2CCN(S(=O)(=O)c3ccc(NC(C)=O)cc3)CC2)c(OC)c1OC	u	13µM	n	n	n
CCOc1ccccc1CNC(=O)c1cn(-c2ccc(OC)cc2)c(=O)c2ccccc12	x	x	x	x	n
CC(C)NS(=O)(=O)c1ccc(NC(=S)NC(=O)c2cccc([N+](=O)[O-])c2)cc1	n	13.1µM	n	n	u
CCS(=O)(=O)NCCNc1ccc([N+](=O)[O-])cc1	n	11.7µM	n	n	n
Cc1ccccc1CNC(=O)CC1C(=O)NCCN1Cc1c(F)cccc1Cl (centres undefined)	0.828µM	2.33µM	n	n	n
CC(C)(C)C(=O)/C(=C/c1ccncc1)n1cncn1	7.38µM	n	n	n	x
Cc1ccccc1CCN(C(=O)Cn1nnc2ccccc21)C(C(=O)NC(C)(C)C)c1ccsc1 (centres undefined)	u	1.17µM	n	n	n
COc1ccc(N2CCN(S(=O)(=O)c3cccc4cccnc34)CC2)cc1	x	n	n	n	n
COc1cccc(-n2c(SCC(=O)N3CCOCC3)nc3c([nH]c4ccccc43)c2=O)c1	x	x	n	n	x
COc1ccc(CCNC(=O)COC(=O)c2ccccc2NCCO)cc1OC	u	n	n	x	n
C=CCNC(=O)c1ccc(CN(c2ccc(OCC)cc2)S(=O)(=O)c2ccc(C)cc2)cc1	7.4µM	n	n	n	n
CCOC(=O)C1CCN(C2CC(=O)N(c3cccc(Cl)c3)C2=O)CC1 (centres undefined)	n	x	n	n	n
Cc1ccc(/C=C2\SC(=S)N(CCCC(=O)Nc3ccccn3)C2=O)cc1	u	10µM	n	n	n
SMILES	Pf growth 48h	Pf growth 96h	AMA1-RON2 inh	NS1 inh	Sm TGR block
CCOC(=O)C1CCCN(C(=O)CCCn2nnnc2CN2CCOCC2)C1 (centres undefined)	n	u	n	n	39.8µM
Cc1cc(Nc2ccc(Cl)cc2)n2ncnc2n1	u	n	n	n	n
Cn1nc([N+](=O)[O-])c(C(C#N)c2ccccn2)c(Cl)c1=O (centres undefined)	u	n	n	x	4.5µM
COc1ccc(-n2nc3c(c2NC(=O)CCl)CSC3)cc1	0.74µM	u	n	n	8.9µM
CC(=O)N1CCC(O)(c2ccc3c(c2)OCO3)CC1	n	n	n	n	n
COc1ccc(NC(=O)CC2C(=O)N(c3ccc(Cl)cc3)C(=S)N2CCc2ccccn2)cc1 (centres undefined)	u	u	n	n	n
COc1cc(/C=C2\N=C(C)OC2=O)cc(OC)c1OC	n	n	n	n	17.8µM
CCCSc1oc(-c2ccco2)nc1S(=O)(=O)c1ccccc1	n	x	n	n	56µM
CC(C)CNC(=O)CN(c1ccccc1)S(=O)(=O)c1ccccc1[N+](=O)[O-]	u	5.9µM	n	n	n
CC1CCCCN1Cc1ccc(-c2nn[nH]n2)cc1 (centres undefined)	n	u	n	n	n
CCCCN(Cc1nc2ccccc2c(=O)[nH]1)C(=O)COc1ccc(F)cc1Cl	2.6µM	3.7µM	n	x	n
Cc1ccc(NC(=O)CSc2ccc(-c3ccco3)nn2)cc1	n	n	n	x	10µM
CC[C@@]1(c2ccccc2OC)ON(c2ccccc2C(F)(F)F)C1=O	0.59µM	u	n	x	n
Cc1ccc(Nc2ccc(C(=O)O)cc2[N+](=O)[O-])cc1	x	9.28µM	n	n	n
COc1ccc(CNC(=O)c2ccc(N3CCCC3)c(NC(=O)NCc3ccc(C)cc3)c2)cc1	x	x	x	x	n
Cc1onc(-c2ccccc2Cl)c1C(=O)Nc1ccc(-c2cn3cccnc3n2)cc1	10.4µM	u	n	u	n
CCCCP(=O)(CCCC)Cc1ccccc1O	14.7µM	u	n	n	n
Cc1cccc(C(C)C)c1NC(=O)CN1C(=O)NC(Cc2ccccc2)C1=O (centres undefined)	n	n	n	x	n
COc1cccc(C=O)c1OC(=O)N1CCOCC1	n[0.00184 µM]	n	n	n	n
CSCCC(C(=O)NC(C)(C)C)n1c(-c2ccc3c(c2)OCO3)nc2ccccc21 (centres undefined)	x	x	n	x	x
CCOC(=O)c1ccc(N2C(=O)CC(N3CCN(C(=O)c4ccco4)CC3)C2=O)cc1 (centres undefined)	n	x	n	n	n
COc1cccc(NC(=O)c2ccc(NCCCN3CCC(C)CC3)c([N+](=O)[O-])c2)c1	2.1µM	u	n	x	n
CC(C(=O)Nc1ccc2c(c1)OCO2)c1ccc([N+](=O)[O-])cc1 (centres undefined)	2.33µM	u	n	n	n
CN(C(=O)c1ccc(NC(=O)Cc2cccc(NC(=O)C3CCCN(C(=O)C4CC4)C3)c2)cc1)C1CCCC1 (centres undefined)	15µM	u	n	x	n
CCOC(=O)C(=CNc1ccc(NC2=NCC(C)(C)S2)cc1)C(=O)OCC	u	u	n	n	n
Cn1c(=O)c2c(nc(CN3CCN(Cc4ccccc4)CC3)n2Cc2cccc(Cl)c2)n(C)c1=O	2.08µM	1.17µM	n	n	n
OC(Cn1cncn1)(c1ccc(F)cc1)c1ccc(Cl)cc1 (centres undefined)	n[0.00184 µM]	u	n	n	n
CCc1ccc(CSc2nc(-c3ccc(OC)cc3)nc3c2Cc2c(CO)cnc(C)c2O3)cc1	x	x	x	x	n
CCN(CC)c1ccc(NC(=O)CN2CCN(CC(=O)Nc3ccc(OC)cc3)CC2)cc1	u	n	n	n	n
CCC(=O)Nc1cccc(-c2nnc(-c3cccc(NC(=O)CC)c3)o2)c1	5.2µM	1.2µM	n	n	n
